From PubChem BioAssay (NCATS)
Results filed as inconclusive are left out. Where a call stands in place of a potency, no number is given. The source made the active and inactive calls. Unless noted, calls follow the shape of the full dose curve.

Legend:
[1] = Primary qHTS for inhibitors of SARS-S pseudo-typed particle cell entry (AID 1479145); details: SARS-S pseudotyped particle cell entry, luciferase reporter; series mostly up to 57.1 µM; also: nearly all actives have a fitted effect of over 45% in size; also: potency is read from the fitted curve at half-maximal effect
[2] = Primary qHTS for Huh7 cytotoxicity: counterscreen for inhibitors of MERS-S pseudotyped particle cell entry (AID 1479147); details: cell viability read-out; series mostly up to 57.1 µM
[3] = Primary qHTS for inhibitors of MERS-S pseudo-typed particle cell entry (AID 1479149); details: MERS-S pseudotyped particle entry, luciferase; series mostly up to 57.1 µM; also: nearly all actives have a fitted effect of over 60% in size; also: potency is read from the fitted curve at half-maximal effect
[4] = Primary qHTS for Vero E6 cytotoxicity: counterscreen for inhibitors of SARS-S pseudo-typed particle cell entry (AID 1479150); details: cell viability; series mostly up to 57.1 µM; also: potency is read from the fitted curve at half-maximal effect
[5] = Primary qHTS for inhibitors of La Crosse Virus (LACV) - induced cell death in SH-SY5Y cells (AID 1508616; active = well fitted inhibition curve with a large enough effect;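 also: top concentration of the series differs between compounds; higher means more rescue of cells from virus-induced death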); details: SH-SY5Y LACV cytopathicity rescue, ATP luminescence, 6 d; series mostly up to 9.63 µM
Method in brief: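 Protection against LACV-induced cell death is scored in SH-SY5Y cells exposed to compounds and virus (0.01 MOI) for 6 days. Data normalized to virus-infected DMSO wells and virus-free DMSO wells.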

[6] = molecular target: Calcium and integrin-binding protein 1 (Homo sapiens) (UniProt Q99828); assay: Confirmatory qHTS for Identification of Calcium Integrin Binding Protein 1 (CIB1) Competitor (AID 1508617; active = well fitted inhibition curve with a large enough effect; also: nearly all actives have a fitted effect of over 65% in size; also: potency is read from the fitted curve at half-maximal effect); details: CIB1 binding competition assay, biochemical qHTS; series mostly up to 228 µM
Method in brief: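 Fluorescence polarization competition: CIB1-GST (1 uM final) in 5 mM HEPES pH 7.4, 125 mM NaCl, 5 mM CaCl2, 0.01% Tween20 preincubated 15 min RT with compound (up to 114 uM), then FITC-alphaIIb peptide (100 nM) added, 15 min RT.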

Chain of Calcium and integrin-binding protein 1 (Homo sapiens) (Q99828 whole entry, looked up): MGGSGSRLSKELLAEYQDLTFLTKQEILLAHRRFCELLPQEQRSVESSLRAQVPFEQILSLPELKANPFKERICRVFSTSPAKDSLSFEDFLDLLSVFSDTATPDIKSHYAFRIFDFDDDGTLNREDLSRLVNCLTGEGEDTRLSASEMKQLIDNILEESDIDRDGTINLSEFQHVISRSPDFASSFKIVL

SMILES | Potency [1] | Potency [2] | Potency [3] | Potency [4] | outcome [5] | Potency [6]
C/C(=C1\CCOC(=O)S1)N(C=O)Cc1cnc(C)nc1N | inactive | inactive | inactive | inactive |  | 
Cc1nnc(C(C)C)n1C1CC2CCC(C1)N2CC[C@H](NC(=O)C1CCC(F)(F)CC1)c1ccccc1 (stereo partly specified) |  | inactive | inactive | inactive |  | 
Cc1ccccc1N=Nc1ccc(N=Nc2c(O)ccc3ccccc23)c(C)c1 |  | inactive | inactive | inactive |  | 
Cc1ccc(C(=O)Nc2ccc(CN3CCN(C)CC3)c(C(F)(F)F)c2)cc1C#Cc1cnc2cccnn12 | 3.55 µM (active) |  |  | 22.4 µM (active) |  | 
CCCCC(CC)COC(=O)/C=C/c1ccc(OC)cc1 (stereo unspecified) | inactive | inactive | inactive | inactive |  | 
COc1cc2c(cc1OC)CC(=O)N(CCCN(C)C[C@H]1Cc3cc(OC)c(OC)cc31)CC2 |  | inactive | inactive | inactive |  | 
Clc1ccccc1CN1CCc2sccc2C1 |  | inactive | inactive | inactive |  | 
Cc1c(C(=O)Nc2ccc(N3C[C@@H](C)O[C@@H](C)C3)nc2)cccc1-c1ccc(OC(F)(F)F)cc1 |  | inactive | 20 µM (active) | inactive |  | 
CNC(=O)c1ccc(N2C(=S)N(c3ccc(C#N)c(C(F)(F)F)c3)C(=O)C2(C)C)cc1F | 8.91 µM (active) | inactive |  | inactive |  | 
CCN(CC)c1ccc(C(=C2C=CC(=[N+](CC)CC)C=C2)c2cc(S(=O)(=O)O)ccc2S(=O)(=O)[O-])cc1 | inactive |  | inactive |  |  | 
CCC(=O)O[C@@H]1C=C2CCC3C(CCC4(C)C3CC[C@@H]4OC(=O)CC)C2CC1 (stereo partly specified) | inactive | inactive | inactive | inactive | inactive | 
CNC(=O)c1cc(Oc2ccc(NC(=O)Nc3ccc(Cl)c(C(F)(F)F)c3)c(F)c2)ccn1 | 14.1 µM (active) | inactive |  | inactive |  | 
O=[N+]([O-])c1ccc([As](=O)(O)O)cc1 | inactive | inactive |  | inactive | inactive | 
CC(Cc1ccc(O)cc1)NCC(O)c1cc(O)cc(O)c1 (stereo unspecified) | inactive | inactive | inactive | inactive | inactive | 
COC(=O)c1cncn1C(C)c1ccccc1 (stereo unspecified) | inactive | inactive | inactive | inactive | inactive | 
O=C(O)COc1ccccc1 | inactive | inactive | inactive | inactive | inactive | 
CC[N+]1(CCOC(=O)C(O)(c2ccccc2)c2ccccc2)CCCCC1 | inactive | inactive | inactive | inactive | inactive | 
CCCCCCCCCCCCCCCC[N+](C)(C)C |  |  |  |  |  | 70.8 µM (active)
CC(=O)[O][Hg][c]1ccccc1 |  |  |  |  |  | inactive
CC1=C(O)C(=O)C=C2C1=CC=C1[C@@]2(C)CC[C@@]2(C)[C@@H]3C[C@](C)(C(=O)O)CC[C@]3(C)CC[C@]12C |  |  |  |  |  | 22.4 µM (active)
CC(C)Oc1cccc(NC(=O)c2ccccc2C(F)(F)F)c1 |  |  |  |  |  | inactive
